Test results as given in PubChem BioAssay (EPA / NIEHS).
Several values for one entry are separate records, joined by “and”; a condition that tells them apart may be missing. Identical values can stand only once. Where a structure was tested more than once in an assay, its records may differ in their call. Activity calls are given as the source filed them. How the source made its calls: active means hit-call score of the fitted dose curve at least 0.9, where 1 is the maximum; inactive means score below 0.9.

Read-out: E-selectin (Homo sapiens) (UniProt P16581)
Experiment: BSK_3C_Eselectin: BioMAP Diversity Plus: 3C Assay for Eselectin Biomarker Activity (AID 2283015);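 on outcome: cell surface E-selectin protein quantified by ELISA 24 h after dosing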
Details: primary human endothelial cells (HUVEC); actives raise or lower the signal
In short: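 Primary human umbilical vein endothelial cells (3C system), read 24 h after compound addition; E-selectin measured by ELISA. Bidirectional curve fitting against DMSO baseline; cytotoxicity by parallel SRB total-protein staining.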

E-selectin (Homo sapiens), sequence (P16581 whole entry, looked up): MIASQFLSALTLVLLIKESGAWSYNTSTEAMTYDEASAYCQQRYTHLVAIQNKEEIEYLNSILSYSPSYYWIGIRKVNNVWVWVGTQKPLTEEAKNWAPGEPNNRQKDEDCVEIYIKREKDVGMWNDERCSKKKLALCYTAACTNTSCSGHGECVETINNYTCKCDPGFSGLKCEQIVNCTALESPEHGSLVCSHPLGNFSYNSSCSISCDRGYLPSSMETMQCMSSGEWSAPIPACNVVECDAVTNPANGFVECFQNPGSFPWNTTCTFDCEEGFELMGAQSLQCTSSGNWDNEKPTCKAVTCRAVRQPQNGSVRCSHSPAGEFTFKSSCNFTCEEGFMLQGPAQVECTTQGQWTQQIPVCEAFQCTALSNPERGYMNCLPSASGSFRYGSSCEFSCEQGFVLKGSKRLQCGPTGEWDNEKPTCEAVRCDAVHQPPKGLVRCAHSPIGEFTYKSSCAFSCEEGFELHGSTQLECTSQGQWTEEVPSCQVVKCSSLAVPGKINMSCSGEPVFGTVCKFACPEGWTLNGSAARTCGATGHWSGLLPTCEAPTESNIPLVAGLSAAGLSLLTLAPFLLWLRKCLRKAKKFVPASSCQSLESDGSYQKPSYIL

| Compound | AC50 | outcome |
| --- | --- | --- |
| Nc1ccc(-c2ccc(N)c(N)c2)cc1N | 8.29 µM (active) |  |
| O=c1[nH]c(Cl)c(Cl)cc1Cl |  | inactive |
| O=C(O)CCCc1ccc(N(CCCl)CCCl)cc1 | 20 µM (active) |  |
| COC(C)(C)CCC[C@H](C)C/C=C/C(C)=C/C(=O)OC(C)C | 28.7 µM (active) |  |
| O=P1(NCCCl)OCCCN1CCCl (stereo unspecified) |  | inactive |
| O=S(=O)(c1ccccc1)c1ccccc1 |  | inactive |
| Clc1ccc(-c2ccccc2)cc1 |  | inactive |
| Oc1cc(Cl)ccc1Cl |  | inactive |

Read-out: Interleukin-1 alpha (IL1a), IL1A (gene 3552)
Experiment: BSK_BE3C_IL1a: BioMAP Diversity Plus: BE3C Assay for Interleukin-1 alpha (IL1a) Biomarker Activity (AID 2283016)
Details: primary human bronchial epithelial cells; actives raise or lower the signal
In short: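 Cultures of primary human bronchial epithelial cells receive test chemical. After 24 h, IL-1a is quantified by ELISA, while parallel wells are fixed in TCA and SRB-stained for total protein. Changes in either direction are fitted relative to DMSO.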

| Compound | outcome | AC50 |
| --- | --- | --- |
| Nc1ccc(-c2ccc(N)c(N)c2)cc1N | inactive |  |
| O=c1[nH]c(Cl)c(Cl)cc1Cl | inactive |  |
| O=C(O)CCCc1ccc(N(CCCl)CCCl)cc1 |  | 20 µM (active) |
| COC(C)(C)CCC[C@H](C)C/C=C/C(C)=C/C(=O)OC(C)C |  | 7.52 µM (active) |
| O=P1(NCCCl)OCCCN1CCCl (stereo unspecified) | inactive |  |
| O=S(=O)(c1ccccc1)c1ccccc1 | inactive |  |
| Clc1ccc(-c2ccccc2)cc1 | inactive |  |
| Oc1cc(Cl)ccc1Cl | inactive |  |

Read-out: Monocyte Chemoattractant Protein-1 (MCP1), CCL2 (gene 6347)
Experiment: BSK_3C_MCP1: BioMAP Diversity Plus: 3C Assay for Monocyte Chemoattractant Protein-1 (MCP1) Biomarker Activity (AID 2283017)
Details: primary human endothelial cells (HUVEC); actives raise or lower the signal
In short: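 Human umbilical vein endothelial cells (3C system) exposed to chemicals for 24 h; MCP-1 quantified by ELISA against the DMSO baseline with bidirectional fitting, and parallel SRB staining used to assess cytotoxicity.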

| Compound | outcome | AC50 |
| --- | --- | --- |
| Nc1ccc(-c2ccc(N)c(N)c2)cc1N | inactive |  |
| O=c1[nH]c(Cl)c(Cl)cc1Cl | inactive |  |
| O=C(O)CCCc1ccc(N(CCCl)CCCl)cc1 |  | 20 µM (active) and 28.2 µM (active) |
| COC(C)(C)CCC[C@H](C)C/C=C/C(C)=C/C(=O)OC(C)C |  | 36.9 µM (active) |
| O=P1(NCCCl)OCCCN1CCCl (stereo unspecified) | inactive |  |
| O=S(=O)(c1ccccc1)c1ccccc1 | inactive |  |
| Clc1ccc(-c2ccccc2)cc1 | inactive |  |
| Oc1cc(Cl)ccc1Cl | inactive |  |

Read-out: Interleukin-8 (IL8), CXCL8 (gene 3576)
Experiment: BSK_3C_IL8: BioMAP Diversity Plus: 3C Assay for Interleukin-8 (IL8) Biomarker Activity (AID 2283020)
Details: primary human endothelial cells (HUVEC); actives raise or lower the signal
In short: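 Human vascular endothelial cells (umbilical vein) in the 3C system; IL-8 level detected by ELISA at 24 h post-dose, with DMSO as baseline.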

| Compound | outcome |
| --- | --- |
| Nc1ccc(-c2ccc(N)c(N)c2)cc1N | inactive |
| O=c1[nH]c(Cl)c(Cl)cc1Cl | inactive |
| O=C(O)CCCc1ccc(N(CCCl)CCCl)cc1 | inactive |
| COC(C)(C)CCC[C@H](C)C/C=C/C(C)=C/C(=O)OC(C)C | inactive |
| O=P1(NCCCl)OCCCN1CCCl (stereo unspecified) | inactive |
| O=S(=O)(c1ccccc1)c1ccccc1 | inactive |
| Clc1ccc(-c2ccccc2)cc1 | inactive |
| Oc1cc(Cl)ccc1Cl | inactive |

Read-out: Monokine induced gamma interferon (MIG), CXCL9 (gene 4283)
Experiment: BSK_3C_MIG: BioMAP Diversity Plus: 3C Assay for Monokine induced gamma interferon (MIG) Biomarker Activity (AID 2283021);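 on AC50: MIG protein level measured by immunoassay in the treated endothelial cultures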
Details: primary human endothelial cells (HUVEC); actives raise or lower the signal
In short: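 After 24 h of treatment, human umbilical vein endothelial cultures (3C system) had their MIG biomarker level determined by ELISA, with DMSO serving as negative control.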

| Compound | outcome | AC50 |
| --- | --- | --- |
| Nc1ccc(-c2ccc(N)c(N)c2)cc1N | inactive |  |
| O=c1[nH]c(Cl)c(Cl)cc1Cl | inactive |  |
| O=C(O)CCCc1ccc(N(CCCl)CCCl)cc1 | inactive | 32.8 µM (active) |
| COC(C)(C)CCC[C@H](C)C/C=C/C(C)=C/C(=O)OC(C)C |  | 39.2 µM (active) |
| O=P1(NCCCl)OCCCN1CCCl (stereo unspecified) | inactive |  |
| O=S(=O)(c1ccccc1)c1ccccc1 | inactive |  |
| Clc1ccc(-c2ccccc2)cc1 | inactive |  |
| Oc1cc(Cl)ccc1Cl | inactive |  |
